FGF22 binding – shifts melting point of recombinant human FGF22. Q9HCT0. recombinant FGF22 thermal shift, SYPRO orange fluorescence; percent of sucrose octasulfate shift, DMSO zero. activity (Tm shift, normalised), % at 9.99 µM. actives 1.5% (n = 340,000);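 active = mean Tm shift, scaled 0 neutral to 100 positive control, at about 1.3% or above, every replicate too, limit read from the data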
Target sequence (Q9HCT0 whole entry, looked up): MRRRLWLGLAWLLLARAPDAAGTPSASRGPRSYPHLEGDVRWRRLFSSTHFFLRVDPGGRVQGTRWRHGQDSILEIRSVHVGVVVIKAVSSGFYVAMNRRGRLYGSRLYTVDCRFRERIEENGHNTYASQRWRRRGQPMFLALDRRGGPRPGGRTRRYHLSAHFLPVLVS
SMARCA2 act – activators of SMARCA2 function; MG213 cells, MMTV-luciferase reporter, dexamethasone, overnight; activation, % at 9.1 µM; actives 1% (n = 370,000); AID 652017; in the data active = activation above about 7.8%
esBAF inh – blocks esBAF chromatin remodeling in mouse ES cells | Bmi1-luciferase knock-in reporter, 24 h; 100% = twice the neutral-well signal | reporter increase, % at 12.5 µM | actives 2% (n = 350,000) | AID 602393; in the data active = activation above about 40%;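 note: a rise in the Bmi1 reporter signal indicates esBAF inhibition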
Wnt act – activators of Wnt/beta-catenin signaling; Wnt/beta-catenin reporter cell assay, activator, plate reader; activation, % at 9.35 µM; actives 1.2% (n = 300,000); AID 743398; in the data active = activation above about 30%, passing the limit was not always enough
AF4-AF9 inh – blocks AF4 peptide binding to human AF9 | actives 0.47% (n = 350,000) | P42568 | AlphaScreen, biotin-AF4 peptide binding to FLAG-AF9 | inhibition, % at 10 µM;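 active = every replicate reaching a set inhibition limit, whatever the replicate mean, cut at about 25% in these data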
MITF TRPM1 HTS – activators of MITF-driven TRPM1 promoter activity in SK-MEL-5 cells; actives 0.75% (n = 300,000); activation, % at 12.5 µM; SK-MEL-5 TRPM1-promoter luciferase, 24 h; % of positive control, neutral wells = 0;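 active = mean activation of at least 80% with every replicate also reaching 80%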
Of the large screens only hits and unclear results are named; the others gave an inactive call; ! = not confirmed by another sample. Only some compounds are listed: those with a hit (about 4.3% of all), similar ones and a draw of the others.

O=C(C[C@H]1C=C[C@@H](NC(=O)c2ccccc2)[C@@H](CO)O1)NCc1ccc(Oc2ccccc2)cc1	none (no result: SMARCA2 act, esBAF inh, Wnt act, MITF TRPM1 HTS)
O=C(COC(=O)C1CC2CCCC(C1)C2=O)Nc1nc(-c2ccc(F)c(F)c2)cs1 (stereo unspecified)	esBAF inh 70.0
Cc1nn(-c2ccncc2)c2c1C(=O)CC(C)(C)C2Br (stereo unspecified)	none
O=C(COc1ccc(Cl)cc1Cl)Nc1ccccc1F	Wnt act 45 (no result: esBAF inh, MITF TRPM1 HTS)
CCCCN(C=O)c1c(CC)nc2c(OCC(=O)c3ccc(F)cc3)cccn12	SMARCA2 act 7.9 (no result: MITF TRPM1 HTS)
Cc1ccc(S(=O)(=O)N(C)C[C@@H]2Oc3ccc(NS(=O)(=O)c4ccc(Cl)cc4)cc3CC(=O)N([C@H](C)CO)C[C@@H]2C)cc1	none (no result: SMARCA2 act, Wnt act, MITF TRPM1 HTS)
CCCCSC(=O)Nc1ccccc1	esBAF inh 50 (no result: FGF22 binding, AF4-AF9 inh)
O=C(NC12CC3CC(CC(C3)C1)C2)c1ccc(-c2ccccc2Cl)o1	esBAF inh 45 (no result: FGF22 binding, AF4-AF9 inh)
C=CCNC(=O)/C(C#N)=C/c1ccccc1OCc1ccc(C(=O)OC)cc1	none (no result: esBAF inh)
O=C(CCC(NC(=O)OCc1ccccc1)C(=O)OCc1ccccc1)NCC(=O)OCc1ccccc1 (stereo unspecified)	none (no result: FGF22 binding, AF4-AF9 inh)
O=C(COC(=O)Cn1cnc2ccccc21)Nc1ccc2c(c1)C(=O)c1ccccc1C2=O	Wnt act 59 (no result: esBAF inh)
Cc1ccc(S(=O)(=O)Nc2ccc3c(c2)CC(=O)N([C@@H](C)CO)C[C@@H](C)[C@@H](CN(C)Cc2ccc(Oc4ccccc4)cc2)O3)cc1	none (no result: SMARCA2 act, Wnt act, MITF TRPM1 HTS)
O=C(Nc1ccccc1)N1c2ccccc2SC1c1ccco1 (stereo unspecified)	none (no result: esBAF inh, MITF TRPM1 HTS)
Cc1cc(C(=O)CSc2nnnn2C)c(C)n1-c1cccc(F)c1	MITF TRPM1 HTS 98.1 (no result: FGF22 binding, Wnt act, AF4-AF9 inh)
Cc1[nH]c2ccccc2c1/C=N/Nc1ccccn1	AF4-AF9 inh 26 (no result: esBAF inh, MITF TRPM1 HTS)
COc1ccc(NC(=O)n2ncc3c(C)cccc32)cc1	Wnt act 39
COc1ccc(CN(C(=O)c2ccc(CN3CCOCC3)o2)C(C(=O)NCC2CCCO2)c2ccc(F)cc2)cc1 (stereo unspecified)	none
COCC(=O)N/N=C\c1ccccc1OC/C=C/c1ccccc1	none
O=C(Nc1ccc(Cl)c(Cl)c1)c1ccc(Cn2cc(Cl)cn2)cc1	esBAF inh 69
CN1CCN(C2CCN(Cc3ccc(O)c4ncccc34)CC2)CC1	FGF22 binding 43.7, AF4-AF9 inh 47.1
CC(C)(C)OC(=O)NNC(=S)NC1CCCCC1	Wnt act 46 (no result: esBAF inh)
O=C(Nc1ccc2c(c1)ncn2C1CCCCC1)c1ccco1	esBAF inh inconclusive, Wnt act 45 (no result: FGF22 binding, AF4-AF9 inh, MITF TRPM1 HTS)
CN1C(=O)CSc2ccc(NC(=O)N3CCc4ccccc43)cc21	esBAF inh 93.7, AF4-AF9 inh inconclusive (no result: FGF22 binding)
CSc1nnc2c(n1)OC(c1ccccn1)N(C(C)=O)c1ccccc1-2 (stereo unspecified)	FGF22 binding 43
O=C(NCCO)c1ccc2c3n(nc2c1)-c1ccc(Cl)cc1CO3	esBAF inh 68, Wnt act 51, MITF TRPM1 HTS 84 (no result: FGF22 binding, AF4-AF9 inh)
CS(=O)(=O)c1ccc(-c2sc3ccccc3c2C(=O)N2CCN(c3ccc(F)cc3)CC2)cc1	Wnt act 45, MITF TRPM1 HTS 94
CN(C)CCNc1ccc2nnn3c4ccc(O)cc4c(=O)c1c23	none (no result: esBAF inh)
COc1ccc(NC(=O)CCN2C(=O)c3ccccc3C2=O)c(OC)c1	none (no result: MITF TRPM1 HTS)
O=C(O)CSc1nnnn1C1CCCCC1	FGF22 binding 43 (no result: esBAF inh)
CSc1ccccc1NC(=O)COc1ccc(Cl)cc1C	none (no result: esBAF inh)
COc1ccc(NC(=O)Nc2cccc3c2O[C@@H](CN(C)Cc2ccc(Cl)c(Cl)c2)[C@H](C)CN([C@H](C)CO)C3=O)cc1	none (no result: FGF22 binding, SMARCA2 act, Wnt act, AF4-AF9 inh, MITF TRPM1 HTS)
C[C@H](CO)N1C[C@H](C)[C@@H](CN(C)C)Oc2ccc(NS(=O)(=O)c3cccs3)cc2CC1=O	none (no result: SMARCA2 act, Wnt act, MITF TRPM1 HTS)
CC(C)NC(=O)N(C)C[C@@H]1Oc2ccc(NC(=O)Cc3cn(C)c4ccccc34)cc2C(=O)N([C@@H](C)CO)C[C@H]1C	none (no result: SMARCA2 act, Wnt act, MITF TRPM1 HTS)
CCOC(=O)C1=C(COC(=O)c2cccc(N(C)C)c2)NC(=O)NC1C (stereo unspecified)	esBAF inh 60, Wnt act 38
Nc1nnnn1/N=C/C(Br)=C/c1ccccc1	esBAF inh 53 (no result: FGF22 binding, AF4-AF9 inh)
O=C(Nc1cccc(O)c1)c1ccc([N+](=O)[O-])cc1Cl	FGF22 binding 43, Wnt act inconclusive
O=C1OCC2=C1C(c1ccc(F)cc1)c1cc3c(cc1N2)OCO3 (stereo unspecified)	FGF22 binding 43.5 (no result: esBAF inh)
O=C(O)c1ccc(-c2noc(-c3cccc(C(F)(F)F)c3)n2)cc1	none (no result: FGF22 binding)
Cc1noc(C)c1S(=O)(=O)Nc1ccc2c(c1)C(=O)N([C@@H](C)CO)C[C@H](C)[C@@H](CN(C)C(=O)NC(C)C)OCCCC[C@@H](C)O2	none (no result: SMARCA2 act, esBAF inh, Wnt act, MITF TRPM1 HTS)
CCc1c(C)sc2nc3c(C(=O)N4CCOCC4)cc(C(=O)c4ccccc4O)cn3c(=O)c12	FGF22 binding 43.3
CCn1c(CSc2nc3ccccc3n2C)nc2ccccc21	none (no result: FGF22 binding, AF4-AF9 inh)
Cc1sc2nc3c(SC(C)C(=O)O)cc(C(=O)c4ccccc4O)cn3c(=O)c2c1C (stereo unspecified)	none (no result: FGF22 binding, esBAF inh, Wnt act, AF4-AF9 inh)
O=Nc1c2cc3ccccc3[nH]c-2c2ccccc12	Wnt act 74
C[C@@H]1CCCCO[C@H](CN(C)C(=O)c2ccccc2)[C@@H](C)CN([C@H](C)CO)C(=O)c2cc(NC(=O)Cc3ccccc3)ccc2O1	none (no result: SMARCA2 act, Wnt act, MITF TRPM1 HTS)
CCOC(=O)C1(Cc2ccccc2)C(=O)Nc2ccccc21 (stereo unspecified)	none (no result: esBAF inh)
N#Cc1ccccc1OCC(=O)NC1CCCCCC1	esBAF inh 46 (no result: MITF TRPM1 HTS)
O=C(C[C@H]1C[C@@H]2c3cc(NS(=O)(=O)c4ccc(F)cc4)ccc3O[C@@H]2[C@H](CO)O1)NCCc1ccccc1	none (no result: SMARCA2 act, Wnt act, MITF TRPM1 HTS)
CCCn1nnc(NC(=S)NC(=O)c2ccc(-c3ccc(Br)cc3)o2)n1	none (no result: MITF TRPM1 HTS)
OCCC1CN(Cc2ccc3ncccc3c2)CCN1Cc1ccccc1 (stereo unspecified)	none (no result: esBAF inh)

High-throughput results deposited in PubChem BioAssay by several laboratories.
